BioA inh – blocks M. tuberculosis BioA enzyme activity | purified M. tuberculosis BioA enzyme, plate reader | inhibition, % at 9.99 µM | 360,000 compounds, 0.096% hits | AID 602481; in the data active means inhibition above about 40%
Mtb FBA inh – inhibits M. tuberculosis FBA enzyme | P9WQA3 | purified M. tuberculosis FBA, fluorescence read-out | inhibition, % at 1 µM | 360,000 compounds, 2.3% hits | AID 588726; in the data active means inhibition above about 27%;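 further: 0% = vehicle and 100% = reference inhibitor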
Target sequence (P9WQA3 whole entry, looked up): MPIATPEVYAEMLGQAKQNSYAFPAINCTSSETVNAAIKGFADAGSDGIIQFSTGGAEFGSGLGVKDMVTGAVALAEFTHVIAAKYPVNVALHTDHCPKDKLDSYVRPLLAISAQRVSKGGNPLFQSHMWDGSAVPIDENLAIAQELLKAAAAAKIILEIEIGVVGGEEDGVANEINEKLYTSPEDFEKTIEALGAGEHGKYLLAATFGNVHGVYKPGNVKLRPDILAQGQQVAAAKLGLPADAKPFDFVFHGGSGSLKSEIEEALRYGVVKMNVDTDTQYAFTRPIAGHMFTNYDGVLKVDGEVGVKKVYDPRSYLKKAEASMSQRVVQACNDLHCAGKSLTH
GDH-TPI inh – GDH-TPI coupled enzyme inhibition counter-screen; GDH-TPI coupled enzyme counterscreen, NADH absorbance; inhibition, % at 4.8 µM; 360,000 compounds, 1.2% hits; in the data active means inhibition above about 30%;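 further: 0% = DMSO wells and 100% = wells lacking the enzyme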
BH1578 lux ind – quorum light induction in luxS cqsA deficient V. cholerae | activation, % at 18.7 µM | V. cholerae BH1578 lux reporter, luminescence, 6 h | 350,000 compounds, 0.16% hits; in the data active means activation mostly above about 9.7%, no sharp cut-off
* hit, by the source's call; i = inactive; · = no result shown; + = active, no number. Most compounds without a hit are left out; they make up all but 3% or so of the library.

SMILES | BioA inh | Mtb FBA inh | GDH-TPI inh | BH1578 lux ind
COc1cc(/C=N/NC2=NCCCCC2)ccc1O | -1 | 0 | 30 | -1
O=C(Nc1ccc2c(c1)[C@H]1C[C@@H](CC(=O)N3CCCCC3)O[C@H](CO)[C@H]1O2)C1CCC1 | 2 | · | · | ·
CN1CCN(CCCNC(=O)c2cc3c(=O)n(C)c4ccccc4c3s2)CC1 | -2 | 89* | 12 | -2
Cc1ccc(C)c(Cn2c(O)c(N=NC(=S)Nc3ccccc3F)c3ccccc32)c1 | · | 0 | -3 | 80*
C=CCNc1nc(N)c(C(=C(C#N)C#N)c2ccc(Br)cc2)s1 | 2 | 126* | 14 | i
CCn1c(SCC(=O)Nc2ccccc2)nnc1-c1cccs1 | -1 | 5 | 6 | 0
COc1cc(-c2ccc3oc(-c4cccc(C)c4)c(C#CC4(O)CCCCC4)c3c2)cc(OC)c1OC | -6 | 117* | 35* | -5
O=C(NNC(=O)c1ccc(O)cc1O)c1ccc(-c2ccccc2)cc1 | -6 | 5 | 22 | -1
CCCNC(=O)N(C)C[C@@H]1Oc2ncc(-c3ccccc3)cc2C(=O)N([C@H](C)CO)C[C@@H]1C | -1 | · | · | ·
CNC(=O)c1sc(-c2cccnc2)nc1C | 21 | 1 | 7 | ·
Cc1ccc(S(=O)(=O)N(C)C[C@H]2Oc3c(NC(=O)Nc4c(C)noc4C)cccc3C(=O)N([C@H](C)CO)C[C@@H]2C)cc1 | 2 | · | · | ·
Cc1cc(C)nc(NN2C(=O)/C(=C/c3ccccc3)SC2=S)n1 | -2 | 1 | 34* | -1
CCCCC(=O)Nc1ccc2c(c1)nc1n2CCSC1 | 2 | 4 | 4 | i
CCOC(=O)C1CCCN(C(=O)c2ccc3nc(-c4ccc(OC)c(OC)c4)c(-c4ccc(OC)c(OC)c4)nc3c2)C1 (centres undefined) | 12 | -2 | 5 | 0
COc1cc(C2Nc3ccccc3C(=O)N2NS(C)(=O)=O)ccc1O (centres undefined) | -1 | 8 | 12 | i
Cc1ccc(/C=C/C(=O)OCC(=O)N(C)c2c(N)n(Cc3ccccc3)c(=O)[nH]c2=O)o1 | -1 | -7 | 38* | -1
Cc1cccn2c(=O)c3cc(C(=O)N4COCC4(C)C)n(Cc4ccccc4)c3nc12 | · | 4 | -9 | -1
CCOc1cc(/C=N/NC(=O)c2ccc3c(c2)OCCO3)cc(Br)c1O | -1 | 5 | 41* | i
O=c1oc(-c2ccccc2)nc2c1C1(CCCCC1)Cc1ccccc1-2 | -1 | 1 | 2 | 0
N#Cc1c(NC(=O)c2ccccc2Cl)n(Cc2ccccc2)c2nc3ccccc3nc12 | · | 35* | 7 | 1
COc1cc(/C=C/C(=O)Nc2ccc(S(=O)(=O)Nc3onc(C)c3C)cc2)cc(OC)c1OC | 1 | 0 | 39* | -5
Cc1ccc(-n2c(=O)[nH]c3ccccc3c2=O)cc1[N+](=O)[O-] | · | 0 | · | ·
COc1ccc2cc3cc(C(=O)Nc4ccc5c(c4)OCCO5)oc3nc2c1 | -1 | 4 | 43* | -1
O=c1c2ccccc2nc2n1CCC2 | · | -2 | 10 | -7
O=C(C[C@@H]1CC[C@H]2[C@@H](COC[C@@H](O)CN2Cc2ccccc2F)O1)N[C@@H]1CCN(Cc2ccccc2)C1 | 0 | · | · | ·
SMILES | BioA inh | Mtb FBA inh | GDH-TPI inh | BH1578 lux ind
COc1ccc(/C=C/C(=O)Nc2cc(S(=O)(=O)N3CCOCC3)ccc2OC)cc1 | 1 | -3 | 31* | 1
COc1cc(-c2nc(-c3ccccc3)c(-c3cccs3)[nH]2)cc(OC)c1O | 1 | 24 | 21 | -5
COc1ccc(C2C(C#N)=C(N)SC(N)=C2C#N)cc1OC | 43* | -5 | 8 | 0
Nc1c(Cl)ncnc1N/N=C/c1cccnc1 | · | 2 | 40* | 0
OCCCN=c1cc(-c2ccccc2)oc2ccc(Cl)cc12 | · | 0 | 49* | 0
Cn1c(C(=O)NN)cc2cc(OCc3ccccc3)ccc21 | -3 | 5 | 31* | -1
COc1ccc(-c2cc(-c3ccccc3)n3ncnc3n2)cc1 | 7 | 170* | 33* | i
COc1ccc(-c2cc(C(=O)c3c(N)n(C)c(=O)n(C)c3=O)c3ccccc3n2)cc1 | · | 6 | 35* | 0
COc1ccc(-c2nc(-c3ccccc3)nc(N3CCN(C)CC3)c2C#N)cc1 | -3 | 38* | 9 | i
C[C@@H]1CN([C@H](C)CO)C(=O)c2cc(NC(=O)Cc3ccccc3)ccc2O[C@H]1CN(C)Cc1ccccc1 | 0 | · | · | ·
FCCCOc1ccc(-c2ccnc3ncnn23)cc1 | 2 | + | 0 | -1
COc1cc2c(C#N)c(N3CCCCC3)nc(N)c2c(N)n1 | -2 | 4 | 19 | i
Cc1onc(-c2ccccc2Cl)c1C(=O)Nc1nnc(-c2ccc(F)cc2)s1 | 0 | 16 | 19 | 0
COc1ccc(S(=O)(=O)N(C)C[C@H]2OCCCC[C@@H](C)Oc3ccc(NC(=O)c4ccccc4)cc3C(=O)N([C@@H](C)CO)C[C@@H]2C)cc1 | -1 | · | · | ·
O=C(CCN1CCCCC1)NCC[C@H]1CC[C@H](NC(=O)C2CC2)[C@@H](CO)O1 | 6 | · | · | ·
CN(C)CC(=O)N[C@H]1CC[C@@H](CCNC(=O)C2CCCCC2)O[C@H]1CO | -2 | · | · | ·
Cc1c(/C=N/NC(=O)c2cc(Br)ccc2O)c(=O)n(C)c(=O)n1C | -1 | 0 | 31* | i
CN(C)/C=N/c1ncc(C(=O)c2ccc(-c3ccccc3)cc2)s1 | · | -1 | 34* | i
CN(C)c1ccc(/C=N/NC(=O)c2ccc3c(c2)OCCO3)cc1 | -1 | -1 | 24 | i
O=C(O)c1ccc(/C=N/Nc2ncc(C(F)(F)F)cc2Cl)cc1 | · | -1 | 37* | -4
CN1CCN(C(=O)C[C@@H]2CC[C@H]3[C@@H](COC[C@@H](O)CN3C(=O)C3CCCC3)O2)CC1 | -1 | · | · | ·
COc1ccc(/C=C(/C#N)c2cccnc2)cc1OC | 58* | -3 | 22 | -1
CNC(=O)C[C@H]1CC[C@H]2[C@H](COc3ccc(NC(=O)Nc4cc(C)cc(C)c4)cc3C(=O)N2C)O1 | 0 | · | · | ·
C[C@H]1CN([C@@H](C)CO)C(=O)Cc2cc(NC(=O)Nc3ccc4c(c3)OCO4)ccc2O[C@@H]1CN(C)C | 3 | · | · | ·
O=S(=O)(N[C@@H]1CC[C@H](CCn2cc(C3(O)CCCC3)nn2)O[C@H]1CO)c1ccc(Cl)cc1 | 2 | · | · | ·
COc1cc(/C=N/NC(=S)Nc2cccc(Cl)c2C)ccc1OCC(=O)N1CC(C)OC(C)C1 (centres undefined) | 0 | -2 | 33* | 0
CN(C)C(=O)/C(=C\c1ccc(-c2cccc([N+](=O)[O-])c2)o1)NC(=O)c1ccccc1 | · | 2 | 20 | i
CCNC(=O)C[C@@H]1CC[C@@H]2[C@H](COc3ccc(NC(=O)Nc4ccc(C)cc4)cc3C(=O)N2C)O1 | 2 | · | · | ·
Cc1ccc(S(=O)(=O)N2CC[C@@H]3[C@H]2c2cc(-c4cccc(C#N)c4)ccc2N(C)[C@H]3CO)cc1 | 2 | · | · | ·
O=c1nccc(N/N=C/c2ccccc2O)[nH]1 | · | 2 | 38* | i
